The campaign covered roughly 68,000 compounds. About 2,700 (4%) showed an effect of 50% or more. The list comes from a sample in which strong results are over-represented; it also holds similar structures and randomly drawn compounds.
Test system: Plasmodium berghei
Test: Screen against P. berghei liver stage (PbLuc), transformed with Luciferase, at 2uM
Type: functional, HepG2
Settings: tested at 2 uM

Row | Structure (SMILES) | INHIBITION [%]
1 | C=C/C=c1\c(=C/C)oc2c(NCc3ccccc3)nc(CC)nc12 | 17.42
2 | CNC(=O)c1cc2c(nc1NC(C)C)CCN(C(=O)NC(C)C)CC2 | 54.06
3 | COCCNc1nc2c(c(NCc3ccncc3)n1)CCNCC2 | -21.16
4 | C=C(C)C(=O)N1CCC(C(=O)c2cc(C)cnc2N)CC1 | 6.57
5 | Cn1cc(N2C(=O)CC[C@@H]3[C@H]2CCN3Cc2nccs2)cn1 | -20.87
6 | O=C(NCCOc1ccccc1)NCC(O)c1cccs1 (stereo not drawn) | -85.29
7 | COc1ccc(CCN2CC(n3nc(C)cc3C)C2)cc1 | 33.55
8 | CCC(C)c1csc(NC(=O)Cc2csc(-c3nnc[nH]3)n2)n1 (stereo not drawn) | -5.58
9 | Cc1nn(-c2ccccc2)c(C)c1CC(=O)NC1CC(=O)N(C)C1 (stereo not drawn) | 59.03
10 | O=C(NCCn1ccnc1)N1CCN(Cc2ccsc2)CC1 | -1.3
11 | Cn1cc(N2CCC(NC(=O)c3ccccc3Cl)C2=O)cn1 (stereo not drawn) | 28.95
12 | CC(C)C(C)(C#N)NC(=O)Cn1cc(Cl)cn1 (stereo not drawn) | 26.74
13 | CCOc1cccc(CCNC(=O)Cc2ccn[nH]2)n1 | 14.82
14 | CC(C)(C)n1nc(C2CC2)cc1C(=O)NC1CCN(CC(N)=O)CC1 | 40.97
15 | Nc1ncccc1CN1CCCn2nc(CCC(=O)NC3CC3)cc2C1 | 26.82
16 | C[C@H](c1ccc(F)cc1)n1c(C2CCN(C)CC2)n[nH]c1=O | 72.05
17 | Cc1cccc(Nc2ccc(C3CCCCN3)cn2)n1 (stereo not drawn) | 30.53
18 | Cc1cnn(CC2CN(Cc3nc(-c4cccnc4)no3)CCO2)c1 (stereo not drawn) | 12.75
19 | CCc1csc(C2CCCN(C(=O)c3c[nH]c(C)n3)C2)n1 (stereo not drawn) | 33.91
20 | CN(C)C[C@@H]1CN(C(=O)c2cc(-c3ccccc3)n[nH]2)C[C@@H]1CO | -40.44
21 | Cc1noc(C)c1CN1CC2(CCCCN2C)CC1=O (stereo not drawn) | 21.57
22 | CC(=O)NCCNC(=O)C1(N2CCCCC2)Cc2ccccc2C1 | 10.91
23 | COC(=O)COc1nc(CC(C)C)c2c(c1C#N)CCCC2 | 26.06
24 | Cc1cc(C(=O)N2CCCC2c2nc(O)cc(C(C)C)n2)on1 (stereo not drawn) | 12.21
25 | CCNC(c1ccc(C(C)C)cc1)c1cccnc1 (stereo not drawn) | 58.05
26 | Cc1n[nH]c(C)c1C1CCCN1C(=O)c1coc(Br)c1 (stereo not drawn) | 28.43
27 | COc1ncccc1CNC(=O)NCc1ccco1 | -2.87

Row | Structure (SMILES) | INHIBITION [%]
28 | CC(C)NC(=O)[C@H]1C[C@@H]2[C@@H](C1)OCCN2Cc1cccs1 | 29.43
29 | CC(Cn1cncc1-c1cnn(Cc2ccccc2)c1)N1CCCCC1 (stereo not drawn) | -22.72
30 | CCN(CC1CCOC1)C(=O)Nc1ccc(N2CCOCC2)nc1 (stereo not drawn) | -25.45
31 | COc1ccc(C(C)NC(=O)Nc2nnc(C)s2)c(OC)c1 (stereo not drawn) | 58.69
32 | OCC(O)CSCc1nnc(-c2cccc(F)c2)o1 (stereo not drawn) | 10.23
33 | CCOC(=O)CCNC(=O)c1cc(Cl)cc2cccnc12 | -14.21
34 | O=C(NCC1CCCCO1)c1ccc(-c2ccco2)[nH]c1=O (stereo not drawn) | 38.67
35 | O=C(c1cocn1)N1C[C@H]2CCC[C@@]2(COc2ccccn2)C1 | -14.27
36 | Cc1ccc(C(CNCc2c[nH]nc2C)N(C)C)cc1 (stereo not drawn) | 30.23
37 | CC1=Nc2c(c(=O)[nH]n2C(C)C)C(c2ccsc2)S1 (stereo not drawn) | 14.2
38 | CN1CC2(CCCN(Cc3nnc(-c4ccccc4)o3)CC2)OC1=O (stereo not drawn) | -16.62
39 | CC(C)C[C@H](N)c1nnc(SCC(N)=O)o1 | 31.02
40 | CSCCCNC(=O)Nc1cccc(-c2nccn2C)c1 | 11.78
41 | CCOc1ccc(Br)cc1C1CCCCN1 (stereo not drawn) | -0.44
42 | CCc1ccc(C(=O)Nc2ccc(CC3CC(=O)NC3=O)cc2)s1 (stereo not drawn) | -3.62
43 | Cc1nnc(CN2CCOC(c3ccc(Cl)c(Cl)c3)C2)o1 (stereo not drawn) | 38.67
44 | COCCNc1nc2c(c(N3CCn4nc(C)cc4C3)n1)CCNCC2 | 51.19
45 | O=C(c1cn(CC(=O)N2CCCCCC2)c2ccccc12)C1CC1 | -45.95
46 | OCCNc1cc(-c2ccccc2)ncn1 | -7.01
47 | CCn1cc(C(=O)N2CCCC(c3noc(C)n3)C2)cn1 (stereo not drawn) | 31.46
48 | CNC(=O)c1n[nH]c2c1C(c1cccc3c1OC(C)(C)C3)CC(=O)N2 (stereo not drawn) | 48.21
49 | Cc1noc(CNc2ccccc2N2CCCCC2)n1 | -11.41
50 | Cc1cc(C(=O)N2C[C@H](C(C)C)[C@@H](N(C)C)C2)cs1 | 68.66
51 | Cc1ccc(OCCCC(=O)Nc2nonc2C)cc1C | -9.17
52 | Cc1cc2nc(SCC(=O)N3CCOCC3)n(CC(C)C)c(=O)c2[nH]1 | 50.74
53 | Cc1nnc(CN(C)C2CCCN(Cc3noc(C4CC4)n3)C2)o1 (stereo not drawn) | 62.13
